Compound activity (PubChem BioAssay)
FadD28 FP inh – inhibitors of FadD28 bisubstrate probe binding, primary screen, biochemical, fluorescence polarization, single point; Mycobacterium tuberculosis FadD28 fatty-acid-AMP ligase; inhibition, % at 12.5 µM; actives 0.22% (n = 360,000); in the data active = inhibition above about 8.5%, passing the limit was not always enough; inconclusive = no clear call, values can overlap the other calls
PrPC surface inh – inhibitors of human cell surface prion protein PrPC, primary screen, cell-based, TR-FRET; inhibition, % at 13.8 µM; actives 0.43% (n = 370,000); Major prion protein (Homo sapiens), P04156; TR-FRET read-out; in the data active = inhibition above about 24%; also: 0% = median of the test wells and 100% = reference compound wells
SSB-PriA inh – inhibitors of Klebsiella pneumoniae PriA binding to SSB C-terminal tail, primary screen, biochemical, AlphaScreen | AlphaScreen SSBct-PriA binding, biotinylated peptide | inhibition, % at 33 µM | actives 0.6% (n = 430,000) | AID 1272365, 2023; in the data active = inhibition mostly above about 37%, no sharp cut-off; inactive = mostly below about 20%;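 also: plate controls were negative control peptide for no effect and reference peptide for full effect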
Rv3671c protease – Rv3671c serine protease inhibitors, primary screen, biochemical, fluorescence polarization, M. tuberculosis H37Rv; inhibition, % at 5.96 µM; actives 0.048% (n = 320,000); AID 2606, 2010; in the data active = inhibition above about 38%;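 also: extracellular domain of Rv3671c used as enzyme; 0% = enzyme with DMSO and 100% = no enzyme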
PrP 5UTR inh – inhibition of PrP 5' UTR reporter expression; actives 0.35% (n = 340,000); AID 488862, 2010; cell-based PrP 5' UTR mRNA reporter, plate reader; inhibition, % (test concentration not listed); in the data active = inhibition above about 52%; also: 0 = median of the neutral control wells
Mtb UGM inh – M. tuberculosis UGM enzyme inhibitors, primary screen, biochemical, fluorescence polarization, single point | UDP-galactopyranose mutase (Mycobacterium tuberculosis (strain ATCC 25618 / H37Rv)), … | purified UGM, fluorescence polarization probe displacement | inhibition, % at 10 µM | actives 0.06% (n = 320,000); in the data active = inhibition above about 10%, passing the limit was not always enough; inconclusive = no clear call, values can overlap the other calls
Target sequence (P9WIQ1 whole entry, looked up): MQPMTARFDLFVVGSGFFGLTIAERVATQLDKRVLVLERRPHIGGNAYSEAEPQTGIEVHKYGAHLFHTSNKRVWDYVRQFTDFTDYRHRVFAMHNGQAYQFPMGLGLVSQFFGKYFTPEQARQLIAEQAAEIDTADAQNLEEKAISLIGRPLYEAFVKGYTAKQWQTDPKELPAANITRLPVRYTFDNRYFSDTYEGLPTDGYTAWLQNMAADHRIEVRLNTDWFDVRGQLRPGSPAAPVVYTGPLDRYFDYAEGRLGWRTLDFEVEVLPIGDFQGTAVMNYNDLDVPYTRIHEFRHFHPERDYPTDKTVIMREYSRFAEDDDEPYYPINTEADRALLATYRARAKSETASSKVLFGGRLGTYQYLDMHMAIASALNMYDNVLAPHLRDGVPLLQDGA
The depositor's hits bear a star; ? = inconclusive; . = no result shown; ! = repeats disagree. In the library only some 1.2% were active in any assay of this set; here they are far more common.

SMILES	FadD28 FP inh	PrPC surface inh	SSB-PriA inh	Rv3671c protease	PrP 5UTR inh	Mtb UGM inh
COc1ccc(-n2ccnc2SCC(=O)Nc2cc(C)ccc2C)c(OC)c1	.	.	39*	.	.	.
Cc1ccc(CNC(=O)c2ccc(S(=O)(=O)N3CCCC3)cc2)cc1	0	4	.	.	.	.
CN(C)c1ccc(N=Nc2ccccc2C(=O)OCC(=O)N2CCCC2)cc1	-2	-42	53*	8	-33	0
O=C(NCCn1nc(-c2ccco2)n(C2CC2)c1=O)c1ccc(Cn2ccnc2)cc1	.	.	-8	.	.	.
CN1CCN(c2nc(-c3ccccn3)nc3ccccc23)CC1	0	-7	46*	-15	0	0
Cn1ccnc1C(O)c1ccccc1 (centres undefined)	-2	-3	-16	1	-34	-1
Cc1ccsc1C(=O)Nc1nnc(-c2ccco2)o1	-2	-9	50*	0	-2	1
CN(C)S(=O)(=O)c1cccc(NC(=S)NN=Cc2ccc(O)c(O)c2O)c1	.	.	102*	.	.	.
Cn1c(=O)c2cc(NC(=O)NCc3ccc(F)cc3)ccc2n1Cc1cccc(C(F)(F)F)c1	-1	17	.	.	.	.
CCOCC(=O)N1CCN(C2CC2)CC1Cc1ccccc1 (centres undefined)	.	.	-22	.	.	.
Cc1c(C(=O)N(Cc2ccc(N(C)C)cc2)CC2CCCO2)oc2ccccc12 (centres undefined)	0	15	57*	-3	-7	-2
CS(=O)(=O)N(CC(=O)N1CCCCC1)Cc1ccccc1	-2	-5	59*	-1	-20	1
COc1ccc(Cl)cc1C(=O)CSc1nnnn1C1CCCC1	1	7	-42	-3	-19	1
CN1CCCc2cc(CCNS(=O)(=O)c3cccs3)ccc21	.	.	71*	.	.	.
CCC(C)c1ccccc1OCC(O)CN1CCN(CCN2C(=O)c3cccc4cccc(c34)C2=O)CC1 (centres undefined)	.	.	46*!	.	.	.
c1ccc(Oc2nc(-c3ccccn3)nnc2-c2ccccc2)cc1	.	.	103*	.	.	.
COc1cnc(-c2ccccn2)nc1Oc1ccccc1	-1	-3	64*	7	-1	0
CCCC(=O)N1CCN(c2ccc(NC(=O)c3ccc([N+](=O)[O-])o3)cc2Cl)CC1	0	40*	6	.	-61	.
O=C(NCCn1ccn2nc(-c3ccco3)cc12)C1(c2ccccc2)CCOCC1	.	.	7	.	.	.
CCc1c(C)nc(SCC(=O)Nc2cccc(Br)c2)[nH]c1=O	-3	-2	-4	1	-17	-1
COc1ccccc1C(=O)NCCC(=O)Nc1nc2ccccc2[nH]1	0	2	-3	0	-17	2
Cn1c(=O)c(N)c2c3c(c(Br)ccc31)C(=O)c1ccccc1-2	-2	-52	42*	20	-12	15*
COCC(=O)N1CCCc2ccc(NC(=O)Cc3ccsc3)cc21	.	.	35*	.	.	.
COc1ccc(CCC(=O)N2CC[C@H](Oc3nccnc3C#N)C2)cc1	.	.	-15	.	.	.
CCCN1CCCc2cc(CCNC(=O)c3ccc(OC)cc3)ccc21	.	.	74*	.	.	.
SMILES	FadD28 FP inh	PrPC surface inh	SSB-PriA inh	Rv3671c protease	PrP 5UTR inh	Mtb UGM inh
O=C(c1cccc(Br)c1)N1CC(S(=O)(=O)Cc2ccco2)C1	.	.	8	.	.	.
COCCN1CCCc2ccc(NS(=O)(=O)c3ccc(C(C)(C)C)cc3)cc21	.	.	39*	.	.	.
CCOC(=O)CCC(=O)N1CCC(CSc2nccn2C)CC1	.	.	6	.	.	.
CCc1cccc2c(C(=O)COC(=O)[C@@H]3CC(O)CN3S(=O)(=O)c3ccccc3[N+](=O)[O-])c[nH]c12 (some centres undefined)	11*	-20	8	-3	-1	-1
O=C(Cc1ccc(Cl)cc1)NCCc1ccc(N2CCCC2)cc1	.	.	1	.	.	.
CCN1CCCc2cc(CCNC(=O)C(=O)NC(C)C)ccc21	.	.	26	.	.	.
O=C1NC(=Nc2ccccc2Cl)S/C1=C\c1cccc([N+](=O)[O-])c1O	21*	-15	17	-3	-15	0
CCOC(=O)c1csc(NC(=O)C2CCCN(S(C)(=O)=O)C2)n1 (centres undefined)	.	.	1	.	.	.
CCC(=O)c1ccc(CCCCCC(=O)O)s1	-1	18	-12	2	-5	3
S=c1nc(C2CC2)[nH]c2ccccc12	-2	15	-13	-7	-17	4
CCOc1ccc(-c2ccc(SCc3cccc(C)c3)nn2)cc1	.	.	-21	.	.	.
Nc1nc2c(s1)CCc1ccccc1-2	-2	1	56*!	-5	-31	0
O=C(/C=C/c1cccs1)NCCn1ccnc1-c1ncccn1	.	.	116*	.	.	.
CC(=NN1CCN(c2ccc(Cl)cc2)CC1)c1cccc([N+](=O)[O-])c1	.	.	-2	.	.	.
CCC1=NN2C(=N)/C(=C\c3cccn3-c3ccc(OC)cc3)C(=O)N=C2S1	-1	-4	-9	-11	-27	14*
COc1ccc(S(=O)(=O)N2CCCCC2CC(=O)NCc2ccc(F)cc2)cc1 (centres undefined)	.	.	-1	.	.	.
O=[N+]([O-])c1cc(C(F)(F)F)ccc1NCCc1c[nH]c2ccc(O)cc12	12*	-10	22	12	-28	1
Cc1nn([C@H]2CCS(=O)(=O)C2)c2nc(-c3ccccc3)cc(C(=O)Nc3ccccc3C(N)=O)c12	.	.	-1	.	.	.
CCc1cccc2c(C(=O)COC(=O)c3ccc(O)cc3)c[nH]c12	34*	-4	-12	-113	-42	3
COc1ccc(NC(=O)CCCN2C(=O)CN(C)C2=O)c(OC)c1	-1	1	57*	-3	-23	0
COCCCN1C(=O)c2[nH]nc(-c3cc(C)cc(C)c3O)c2C1c1ccc(O)c(OC)c1 (centres undefined)	-1	0	3	3	-22	1
O=[N+]([O-])c1cc(CN2CCN(Cc3ccccc3)CC2)ccc1Sc1ccc(Cl)cc1	.	.	58*	.	.	.
Cc1ccc(S(=O)(=O)Nc2cccc3c2O[C@@H](CN(C)C(=O)Nc2ccc4c(c2)OCO4)[C@H](C)CN([C@@H](C)CO)C3=O)cc1	11*	-2	7	1	-8	3
CCCCCCNc1c([N+](=O)[O-])cc(C)cc1[N+](=O)[O-]	0	-4	60*	5	-32	0
O=C(C1CC1(c1ccccc1)c1ccccc1)N1CCOCC1 (centres undefined)	-2	1	55*	-2	-114	-2
CC(C)c1cc(=O)n2c(n1)SC[C@@H]2CC(=O)Nc1ccc(OC(F)(F)F)cc1	.	.	-16	.	.	.
Cc1ccc(Nc2c([N+](=O)[O-])cc(C(=O)N3CC(=O)Nc4ccccc43)cc2[N+](=O)[O-])c(C)c1	-2	-9	43*	4	-19	-1
CCc1cccc(CC)c1NC(=O)c1cccs1	.	.	1	.	.	.
O=C(c1cccs1)N1CCN(Cc2nc(-c3ccccc3)cs2)CC1	.	.	-9	.	.	.
COc1ccccc1Cc1noc(C2CN(C(=O)c3ccc(S(=O)(=O)N(C)C)cc3)C2)n1	.	.	2	.	.	.
